We go through 35 molecules from PubChem BioAssay (EPA / NIEHS).

A word on the AC50: it is the concentration giving half of the maximal activity seen.

Activity calls are given as the source filed them. Rule for the calls: active = hit-call score of the fitted dose curve at least 0.9, where 1 is the maximum; inactive = score below 0.9.

The experiment is described as follows: CEETOX_H295R_OHPROG: CeeTox H295R High-throughput Steroidogenesis Assay for OH-Progesterone (OHPROG) (AID 2283435). The following applies: actives raise or lower the signal. As for the experimental part:
CEETOX_H295R is a cell-based, multiplexed-readout assay that uses H295R, a human adrenal gland cell line, with measurements taken at 48 hours after chemical dosing in a 96-well plate.CEETOX_H295R_OHPROG is one of 23 assay component(s) measured or calculated from the CEETOX_H295R assay. It is designed to make measurements of hormone induction, a form of inducible reporter, as detected with absorbance signals by HPLC-MS-MS technology.Data from the assay component CEETOX_H295R_OHPROG was analyzed into 1 assay endpoint. This assay endpoint, CEETOX_H295R_OHPROG, was analyzed with bidirectional fitting relative to DMSO as the negative control and baseline of activity. Using a type of inducible reporter, gain or loss-of-signal activity using HPLC-MS-MS was used to understand synthesis of 17alpha-hydroxyprogesterone in H295R cell line at 48hr of chemical exposure. To generalize the intended target to other relatable targets, this assay endpoint is annotated to the steroid hormone intended target family, where the subfamily is progestagens.
Cell culture and media preparation procedures were conducted in accordance with OECD Test No. 456 guidelines, with minor modifications. H295R cells (ATCC CRL-2128) were expanded for 5 passages and frozen in batches in liquid nitrogen. Prior to the steroidogenesis assay, H295R cells were thawed and passed at least 4 times. The maximum passage was 10. Cells were maintained in a 1:1 mixture of DMEM/F12 supplemented with 5ml/L ITS+ Premix (BD Bioscience) and 12.5 ml/L Nu-Serum (BD Bioscience). After seeding cells into 96-well plates at 50-60% confluency, cells were allowed to adhere overnight. Prior to chemical testing, culture medium was replaced with 175 uL medium containing 10 uM forskolin to stimulate steroidogenesis for 48 hours. Following prestimulation, forskolin medium was replaced with medium containing test chemical solubilized in DMSO (ensuring a final concentration of 0.1% DMSO). Test chemicals were incubated for 48 hours, then the medium was removed and split into 2 vials containing approximately 75uL each, and stored at -80 C prior to hormone analysis. For steroid quantification, media samples were shipped to OpAns, LLC (Durham, NC) on dry ice, and samples were thawed to room temperature prior to liquid-liquid extraction. Steroid hormones were extracted from media samples using methyl tertbutyl ether (MTBE). An extra derivatization with dansyl chloride was included for estrogen (estrone and estradiol) detection only. Steroid hormones were separated by HPLC, eluted using a reverse phase C18 gradient with electrospray positive ionization, followed by quantification by tandem mass spectrometry (MS/MS). Data were acquired on a MassHunter Workstation Acquisition version B03.01 (Agilent Technologies, Inc.) and processed using MassHunter Quantitative Analysis for QQQ. Accuracy was determined for each hormone analyte from 3 standards to determine upper and lower limits of quantification (ULOQ and LLOQ, respectively) using a 7-point standard curve. Precision and accuracy of the extraction and quantification methods were calculated as the percent relative standard deviation (%RSD) of the spiked standards and percent spiked standard recovered, respectively. […] Test medium was removed following chemical exposure, and cell viability was evaluated in the same wells by MTT. MTT procedures were as follows: after removal of test medium, 500 uL of 0.5 mg/ml of 3-[4,5-dimethylthiazol-2-y]2,5-diphenyltetrazoliumbromide solution was added to the cells. Following a 4-hour incubation at 37 C and 5% CO2 to allow formazan-crystal formation, the MTT solution was removed and blue formazan salt crystals were solubilized using 500uL anhydrous isopropanol with shaking for 20 minutes. Absorbance was read at 570 and 650nm using a Packard Fusion microplate reader. Background correction of absorbance units was used to determine percent change relative to controls. […]
Turning to `O=C(Nc1ccccc1-c1ccc(Cl)cc1)c1cccnc1Cl`, the molecule was called inactive.
For `CCNP(=S)(OC)O/C(C)=C/C(=O)OC(C)C` (stereo not given), the result was inactive.
Consider `CCCCC(C#N)(Cn1cncn1)c1ccc(Cl)cc1` (stereo not given), for which the AC50 was 4.02 µM (active).
With `CN/C(=N\[N+](=O)[O-])NCc1cnc(Cl)s1`, the outcome was inactive.
With `CCOP(=S)(OCC)Oc1nc(Cl)n(C(C)C)n1`, the AC50 was 35.8 µM (active).
Take `CCC(C)n1c(=O)[nH]c(C)c(Br)c1=O` (stereo not given): the molecule was called inactive.
Turning to `COC(=O)NC(=S)Nc1ccccc1NC(=S)NC(=O)OC`, the result was inactive.
Turning to `COP(=S)(OC)Oc1ccc([N+](=O)[O-])c(C)c1`, the AC50 was 2.22 µM (active).
On to `COc1cc(Cl)c(OC)cc1Cl`, for which the outcome was inactive.
For the molecule `CC(C)(C)C(=O)C(Oc1ccc(Cl)cc1)n1cncn1` (stereo not given), the AC50 was 21 µM (active).
With `CC1(C)CON(Cc2ccccc2Cl)C1=O`, the call was inactive.
The same measure, in the same setting: in the case of `N#Cc1c(Cl)cccc1Cl` it was “inactive”; in that of `CCOC(=O)C(C)OC(=O)c1cc(Oc2ccc(C(F)(F)F)cc2Cl)ccc1[N+](=O)[O-]` (stereo not given), “inactive”.
`Nc1cnn(-c2ccccc2)c(=O)c1Cl`: the molecule was classed as inactive.
The same measure, in the same setting: in the case of `Cc1nc(N(C)C)nc(OC(=O)N(C)C)c1C` it was “inactive”.
Still for that read-out and setting: the result for `CCOc1cc(C(C)(C)C)ccc1C1COC(c2c(F)cccc2F)=N1` (stereo not given) reads “inactive”; that for `CCCC(=NOCC)C1=C(O)CC(CC(C)SCC)CC1=O` (stereo not given), “inactive”; that for `COCc1cnc(C2=NC(C)(C(C)C)C(=O)N2)c(C(=O)O)c1` (stereo not given), “inactive”.
On to `CC(C)Oc1cccc(NC(=O)c2ccccc2C(F)(F)F)c1`, for which the AC50 is 13.7 µM (active).
Turning to `CCSC(=O)N1CCCCCC1`, the molecule was called inactive.
Still for that read-out and setting: in the case of `CC1(C)CCC(=Cc2ccc(Cl)cc2)C1(O)Cn1cncn1` (stereo not given) it was “inactive”; in that of `CCN(CC)c1nc(C)cc(OP(=S)(OC)OC)n1`, “inactive”; in that of `N#CN=C1SCCN1Cc1ccc(Cl)nc1`, “inactive”.
On the same count and under the same terms, the result for `CCN(CC)C(=O)C(C)Oc1cccc2ccccc12` (stereo not given) reads “inactive”; that for `CCOc1nc(C(Cl)(Cl)Cl)ns1`, “inactive”.
On the same count and under the same terms, the result for `Clc1nc(Cl)nc(Nc2ccccc2Cl)n1` reads “inactive”.
As to `O=C1C2CC=CCC2C(=O)N1SC(Cl)(Cl)Cl` (stereo not given), the molecule was called inactive.
As to `CC(C)Nc1nc(Cl)nc(NC(C)C)n1`, the outcome was inactive.
On the same count and under the same terms, the result for `CNC(=O)Oc1cccc2ccccc12` reads “inactive”.
For `CC(C)NC(=O)N1CC(=O)N(c2cc(Cl)cc(Cl)c2)C1=O`, the AC50 is 19 µM (active).
In the case of `CC1(C)C(C=C(Cl)Cl)C1C(=O)OC(C#N)c1cccc(Oc2ccccc2)c1` (stereo not given), the call was inactive.
Still for that read-out and setting: the result for `Cc1c(COC(=O)[C@@H]2[C@H](/C=C(\Cl)C(F)(F)F)C2(C)C)cccc1-c1ccccc1` reads “inactive”.
With `COP(=S)(OC)SCn1nnc2ccccc2c1=O`, the AC50 was 2.27 µM (active).
On to `COCC(=O)N(c1c(C)cccc1C)C(C)C(=O)OC` (stereo not given), for which the result was inactive.
Turning to `CCCN(CC)CC1COC2(CCC(C(C)(C)C)CC2)O1` (stereo not given), the AC50 was 0.112 µM (active).
